In PubChem BioAssay (Tox21):
Where “and” joins values, the source holds several entries; their conditions need not be identical. Equal values may be shown once. Calls of active or inactive are those of the source. Entries that show only a call come without a potency. Calls come from the whole dose curve.

molecular target: Acetylcholinesterase (Homo sapiens) (UniProt P22303); test: Acetylcholinesterase (AChE) small molecule antagonists: enzyme-based qHTS assay (AID 1347397); conditions: Potency: AChE enzyme activity inhibition; series mostly up to 115 µM; note: nearly all actives have a fitted effect of over 55% in size
Text: National Center for Advancing Translational Sciences [NCATS]
Division of Preclinical Innovation [DPI]
U.S. Environmental Protection Agency [EPA]
National Institutes of Environmental Health Sciences [NIEHS]
National Toxicology Program [NTP]
U.S. Food and Drug Administration [FDA]
Acetylcholinesterase (AChE) is the primary cholinesterase in the body that hydrolyzes a key neurotransmitter, acetylcholine. Inhibition of AChE activity can lead to neurotoxicity. The known inhibitors include organophosphorous pesticides (OP), chemical warfare agents, drugs, and various phytochemicals.
An enzyme-based assay with the recombinant human AChE and Amplite Colormetric acetylcholinesterase assay kit (AAT Bioquest, Sunnyvale, CA) was used to evaluate the chemicals in the Tox21 10K library that inhibit AChE activity. The assay uses 5, 5-dithiobis-(2-nitrobenzoic acid) (DTNB) to quantify the thiocholine produced from the hydrolysis of acetylthiocholine by AChE.
Tox21 Assay Protocol Summary:
For the enzyme-based AChE assay, recombinant human AChE (50 mU/mL) in 4 uL/well was dispensed into black, clear-bottom 1536-well plates using a Multidrop Combi dispenser (Thermo Scientific, MA). Then, 23 nL of compound or DMSO (vehicle control) was transferred into the assay plates by a Pintool Station (Wako Automation, CA). The plates were incubated for 30 min at room temperature, followed by the addition of 4 uL of colorimetric detection cocktail solution (DTNB, acetylthiocholine) into each well using a Flying Reagent Dispenser (Beckman Coulter, CA) and then 10 min incubation at room temperature.
Potency is the fitted concentration of half-maximal effect.

Sequence of Acetylcholinesterase (Homo sapiens) (P22303 whole entry, looked up): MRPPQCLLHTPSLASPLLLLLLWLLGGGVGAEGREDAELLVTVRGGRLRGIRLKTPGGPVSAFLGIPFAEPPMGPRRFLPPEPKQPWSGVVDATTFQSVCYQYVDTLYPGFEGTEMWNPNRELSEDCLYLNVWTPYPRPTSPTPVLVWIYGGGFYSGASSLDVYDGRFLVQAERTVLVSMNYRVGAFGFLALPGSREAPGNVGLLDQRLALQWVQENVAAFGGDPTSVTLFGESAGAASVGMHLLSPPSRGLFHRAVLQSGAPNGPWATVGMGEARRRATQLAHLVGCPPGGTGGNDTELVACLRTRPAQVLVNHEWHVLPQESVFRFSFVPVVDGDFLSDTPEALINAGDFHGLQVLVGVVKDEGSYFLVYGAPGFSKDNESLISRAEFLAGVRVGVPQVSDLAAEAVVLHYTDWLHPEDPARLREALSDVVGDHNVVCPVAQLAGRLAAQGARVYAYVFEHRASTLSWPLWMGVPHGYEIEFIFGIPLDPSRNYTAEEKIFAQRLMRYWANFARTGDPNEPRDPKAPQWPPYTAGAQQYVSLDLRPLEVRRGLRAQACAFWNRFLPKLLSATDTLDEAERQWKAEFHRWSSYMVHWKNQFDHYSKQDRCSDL

| Structure (SMILES) | Potency |
| --- | --- |
| OCCN(CCO)CCO | inactive |
| CCC12COCN1COC2 | inactive |
| Cc1cc(Cl)ccc1O | inactive |
| O=c1[nH]c2ccccc2c(=O)o1 | inactive |
| O=c1[nH]c(=O)[nH]c(=O)[nH]1 | inactive |
| O=C(NC(=O)c1c(F)cccc1F)Nc1cc(Cl)c(OC(F)(F)C(F)C(F)(F)F)cc1Cl (stereo not given) | inactive |
| C#CC(C)(C)NC(=O)c1cc(Cl)cc(Cl)c1 | inactive |
| O=NN1CCCC1 | inactive |
| Nc1ccccc1C(=O)O | inactive |
| CC(C)OC(=O)Nc1cccc(Cl)c1 | inactive |
| Cc1cc(-c2cc(C)c(N)c(C)c2)cc(C)c1N | inactive |
| CNC(=O)Oc1ccccc1OC(C)C | 3.18 µM (active) and 3.17 µM (active) |
| CC(C)=C[C@@H]1[C@@H](C(=O)OCc2coc(Cc3ccccc3)c2)C1(C)C | inactive |
| CCNc1nc(NC(C)(C)C)nc(SC)n1 | inactive |
| c1ccc(OP(Oc2ccccc2)Oc2ccccc2)cc1 | inactive |
| CC1OC(C)OC(C)O1 (stereo not given) | inactive |
| CC1C=[C-]C=C1.[C-]#[O+].[C-]#[O+].[C-]#[O+].[Mn] | inactive |
| O=C1CCCN1 | inactive |
| Cc1[nH]c(=O)n(C(C)(C)C)c(=O)c1Cl | inactive |
| CN(C)CCO | inactive |

| Structure (SMILES) | Potency |
| --- | --- |
| CCCN(CCC)N=O | inactive |
| Nc1c(Cl)c(Cl)nc(C(=O)O)c1Cl | inactive |
| CC(Br)C(=O)O (stereo not given) | inactive |
| CCN(CC)CCO | inactive |
| O=[N+]([O-])c1ccc([As](=O)(O)O)cc1 | inactive |
| CCOC(=O)c1ccccc1C(=O)OCC | inactive |
| CCCN(CCC)c1c([N+](=O)[O-])cc(C(F)(F)F)cc1[N+](=O)[O-] | inactive |
| CC(C)(C)C(O)(CCc1ccc(Cl)cc1)Cn1cncn1 (stereo not given) | inactive |
| c1cc2c3c(cccc3c1)CC2 | inactive |
| CC(C)N1C(=O)c2ccccc2NS1(=O)=O | inactive |
| O=Cc1cccc(Oc2ccccc2)c1 | inactive |
| CN=C=S | inactive |
| CCCCN(CC)C(=O)SCCC | inactive |
| O=S(=O)(c1ccc(Cl)cc1)c1cc(Cl)c(Cl)cc1Cl | inactive |
| Cc1cccc([N+](=O)[O-])c1 | inactive |
| Cc1ccc(N)cc1N | inactive |
| CC(C)OC(=O)Nc1ccccc1 | inactive |
| COC(=O)NC(=S)Nc1ccccc1NC(=S)NC(=O)OC | inactive |
| Cc1ccccc1O | inactive |
| CC(C)(Cl)Cl | inactive |
